The source made the active and inactive calls. Unless noted, no rule for the calls is given here.
Columns and labels:
[1] = HepG2 liver cancer cell viability effects, profiling panel, resazurin fluorescence, 24 h, PK04 Diversity Set (AID 1172); details: higher = more signal
[2] = basal S. cerevisiae growth modulation, no modifier, primary screen, OD600, strain BY4716, 24 h, basal condition (AID 1173); details: OD600, 24 h, higher = more signal, called active from +8 up or from −8 down
[3] = MM1S myeloma cell viability, profiling panel, resazurin fluorescence, basal, 24 h, PK04 Diversity Set (AID 1174); details: higher = more signal, called active from +8 up or from −8 down;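 also: MM1S multiple myeloma cell line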
[4] = biological target: Dihydroorotate dehydrogenase (quinone), mitochondrial (Plasmodium falciparum (isolate 3D7)) (UniProt Q08210); experiment: PfDHODH enzyme inhibitors, primary screen, biochemical, C-terminal His tag, absorbance 600 nm (AID 1175); details: DCIP absorbance 600 nm, higher = more signal, called active from +8 up or from −8 down;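 also: recombinant parasite enzyme with a five histidine tag at its C terminus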
[5] = P. aeruginosa biofilm formation inhibitors, primary screen, strain PAO1, LB-PBS medium, absorbance 600 nm (AID 1176); details: P. aeruginosa PAO1 growth/biofilm, A600, 12 h; higher = more signal
[6] = S. cerevisiae RM11-1a growth modifiers, primary screen, strain RM11-1a, OD600, basal, 24 h (AID 1177); details: OD600, 24 h, higher = more signal, called active from +8 up or from −8 down;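 also: cultures grown under basal conditions with no added stressor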
[7] = E. coli acrAB mutant growth effects, primary screen, E. coli filamentation inducers, strain DRC39, OD650, 24 h (AID 1178); details: higher = more signal, called active from +8 up or from −8 down;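 also: growth measured as culture turbidity by optical density at 650 nm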
[8] = E. coli acrAB mutant growth effects, primary screen, E. coli filamentation inducers, strain DRC39, OD650, 48 h (AID 1179);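 also: screen aims at cell division blockers that make cells filament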; details: E. coli DRC39 delta-acrAB growth, higher = more signal, called active from +8 up or from −8 down
[9] = RPMI8226 myeloma cell viability, profiling panel, resazurin fluorescence, basal, 24 h, PK04 Diversity Set (AID 1180); details: higher = more signal;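 also: RPMI8826 multiple myeloma cell line at 5000 cells per well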
[10] = biological target: E3 ubiquitin-protein ligase XIAP (Homo sapiens) (UniProt P98170); experiment: XIAP binders, primary screen, biophysical, small-molecule microarray, fluorescence 635 nm (AID 1181); details: small-molecule microarray binding, higher = more signal;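 also: score merges 667 nm emission and signal to noise over triplicate slides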
[11] = tested on: XIP peptide (Xip251-270) binding; experiment: small-molecule binders of XIP peptide, primary screen, biochemical, small-molecule microarray, fluorescence 635/667 nm, 0.1 µg/mL protein (AID 1182); details: fluorescent protein binding, 635 nm, higher = more signal, called active from +8 up or from −8 down
[12] = tested on: XIP peptide (Xip251-270); experiment: small-molecule binders of XIP peptide, primary screen, biochemical, small-molecule microarray, fluorescence 635/667 nm, 0.5 µg/mL protein (AID 1183); details: small-molecule microarray binding, fluorescence 635 nm; higher = more signal
[13] = Plasmodium falciparum growth inhibition, primary screen, strain 3D7, DAPI fluorescence, 100 nL (AID 1184);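 also: parasites grown inside human red blood cells in medium with human serum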; details: P. falciparum 3D7 growth, 3 d, higher = more signal
[14] = biological target: Homeobox protein Hox-A13 (Mus musculus) (UniProt Q62424); experiment: inhibitors of HoxA13-DNA binding, primary screen, biochemical, fluorescence polarization, labeled oligonucleotide (AID 1185); details: 15 min, higher = more signal, called active from +8 up or from −8 down
[15] = inhibitors of hydroxyurea-induced Chk1 phosphorylation, primary screen, imaging, HeLa, phospho-Chk1 antibody, percent positive cells (AID 1186); details: hydroxyurea-induced phospho-Chk1 immunofluorescence imaging, higher = more signal
[16] = inhibitors of hydroxyurea-induced Chk1 phosphorylation, primary screen, imaging, HeLa, phospho-Chk1 nuclear intensity (AID 1187); details: hydroxyurea-induced phospho-Chk1 immunofluorescence imaging, higher = more signal

Chain of Homeobox protein Hox-A13 (Mus musculus) (Q62424 whole entry, looked up): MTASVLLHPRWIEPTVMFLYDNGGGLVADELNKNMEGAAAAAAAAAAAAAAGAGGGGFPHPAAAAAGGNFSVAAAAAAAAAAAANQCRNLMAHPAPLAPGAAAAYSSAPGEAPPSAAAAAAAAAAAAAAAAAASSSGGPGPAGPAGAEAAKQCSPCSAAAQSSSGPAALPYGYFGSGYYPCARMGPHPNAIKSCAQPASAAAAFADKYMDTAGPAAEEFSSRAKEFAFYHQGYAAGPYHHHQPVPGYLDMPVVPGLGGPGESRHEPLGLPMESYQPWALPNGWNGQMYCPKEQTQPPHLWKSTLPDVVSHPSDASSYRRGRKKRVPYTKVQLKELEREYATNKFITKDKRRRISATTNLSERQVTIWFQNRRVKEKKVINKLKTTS
Chain of E3 ubiquitin-protein ligase XIAP (Homo sapiens) (P98170 whole entry, looked up): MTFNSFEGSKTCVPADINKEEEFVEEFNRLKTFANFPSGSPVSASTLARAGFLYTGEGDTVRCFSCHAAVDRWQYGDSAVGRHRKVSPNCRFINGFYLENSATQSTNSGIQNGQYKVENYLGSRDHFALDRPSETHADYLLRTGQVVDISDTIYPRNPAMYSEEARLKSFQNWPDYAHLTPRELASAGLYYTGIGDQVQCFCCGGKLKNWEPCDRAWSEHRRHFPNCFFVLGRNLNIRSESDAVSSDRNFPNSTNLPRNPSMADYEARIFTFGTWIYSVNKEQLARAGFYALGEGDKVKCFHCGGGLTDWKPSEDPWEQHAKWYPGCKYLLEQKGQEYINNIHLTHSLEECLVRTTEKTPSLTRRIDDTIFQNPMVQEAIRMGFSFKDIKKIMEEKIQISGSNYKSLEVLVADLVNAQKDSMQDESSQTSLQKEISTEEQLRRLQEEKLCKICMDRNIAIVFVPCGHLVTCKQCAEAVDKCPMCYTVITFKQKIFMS
Chain of Dihydroorotate dehydrogenase (quinone), mitochondrial (Plasmodium falciparum (isolate 3D7)) (Q08210 whole entry, looked up): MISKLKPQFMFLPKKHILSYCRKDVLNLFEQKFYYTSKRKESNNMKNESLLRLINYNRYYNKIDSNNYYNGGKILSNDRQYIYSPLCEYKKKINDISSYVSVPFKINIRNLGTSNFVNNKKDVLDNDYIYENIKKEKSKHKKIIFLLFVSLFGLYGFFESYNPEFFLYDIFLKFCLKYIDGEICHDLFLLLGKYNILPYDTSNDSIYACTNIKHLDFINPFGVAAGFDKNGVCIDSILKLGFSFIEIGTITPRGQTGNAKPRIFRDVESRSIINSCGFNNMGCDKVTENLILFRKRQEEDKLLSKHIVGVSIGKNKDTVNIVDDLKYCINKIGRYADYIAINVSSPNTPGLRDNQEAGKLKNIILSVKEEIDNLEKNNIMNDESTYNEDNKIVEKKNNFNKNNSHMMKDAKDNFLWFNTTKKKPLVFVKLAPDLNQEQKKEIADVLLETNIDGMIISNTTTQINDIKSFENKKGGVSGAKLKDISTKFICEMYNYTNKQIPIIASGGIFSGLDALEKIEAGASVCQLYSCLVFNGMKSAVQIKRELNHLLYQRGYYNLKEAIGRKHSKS

Structure (SMILES) | z-score [1] | z-score [2] | z-score [3] | composite z-score [4] | z-score [5] | z-score [6] | z-score [7] | z-score [8] | z-score [9] | composite z-score [10] | composite z-score [11] | composite z-score [12] | z-score [13] | z-score [14] | z-score [15] | z-score [16]
C=C(C(=O)CC[C@H](OC(=O)c1ccccc1-c1ccccc1C(=O)O)c1cccc(OCCO)c1)C(C)C | -0.862 | -0.907 (inactive) | -0.69 (inactive) | -0.23 (inactive) | 0.804 (inactive) | -0.427 (inactive) | -1.08 (inactive) | -1.03 (inactive) | -0.69 | 0.0617 | -0.145 (inactive) | 0.232 | -2.12 | -5.93 (inactive) | 0.442 (inactive) | -0.51 (inactive)
COCC(=C=CC[C@H](O)c1ccc(OCCO)cc1)CCO | 0.996 | -0.415 (inactive) | 0.654 (inactive) | -1.15 (inactive) | -0.0342 (inactive) | 0.137 (inactive) | 0.53 (inactive) | 0.209 (inactive) | 0.854 | 0.102 | 0.407 (inactive) | -0.252 | -2.93 | -3.28 (inactive) | -0.638 (inactive) | -0.571 (inactive)
CC(C)=C1C(=O)C(c2ccccc2)=C2CN3C(=O)N(CCc4ccccc4)C(=O)[C@]3(Cc3ccc(C(F)(F)F)cc3)[C@H]21 | -1.09 | 0.908 (inactive) | -1.32 (inactive) | -0.29 (inactive) | 0.799 (inactive) | 0.12 (inactive) | -0.943 (inactive) | -0.633 (inactive) | -1.19 | -0.213 | 1.05 (inactive) | -0.498 | -0.503 | -1.59 (inactive) | 0.551 (inactive) | 0.465 (inactive)
CCCC1(C(=O)OC)C=C2C(=C(C)C(=O)C2C)CN1 (stereo unspecified) | -1.11 | 1.99 (inactive) | -1.23 (inactive) | -1.8 (inactive) | 0.343 (inactive) | 0.338 (inactive) | -0.715 (inactive) | 0.0101 (inactive) | -1.88 | 0.258 | -1.06 (inactive) | -0.527 | 0.43 | -4.88 (inactive) | 0.779 (inactive) | 0.909 (inactive)
C=C[C@H](C)[C@H](OC(=O)Nc1ccc(SC)cc1)c1ccc(OCCO)cc1 | -0.551 | -2.49 (inactive) | -0.547 (inactive) | -0.985 (inactive) | 1.15 (inactive) | 0.116 (inactive) | -0.576 (inactive) | -0.435 (inactive) | -0.274 | 0.133 | 2.81 (inactive) | 0.232 | -0.563 | -5.1 (inactive) | -1.34 (inactive) | -0.511 (inactive)
Cc1ccc(NN2C(C(O)c3c(F)cccc3Cl)C=CC3C(=O)N(C4CCCCC4)C(=O)C32)cc1 (stereo unspecified) | 0.703 | -0.074 (inactive) | 0.0812 (inactive) | -1.12 (inactive) | 1.47 (inactive) | -0.717 (inactive) | -0.452 (inactive) | 0.432 (inactive) | 0.262 | 0.122 | -0.391 (inactive) | 0.696 | -0.216 | -3.84 (inactive) | -0.0771 (inactive) | -0.369 (inactive)
CCOC(=O)C[C@H]1[C@H](OC(=O)c2cc3ccccc3oc2=O)[C@@H](NC(=O)c2ccccc2)c2cc(OCCCO)ccc2N1C(=O)c1ccccc1 | -1.3 | -1.89 (inactive) | 0.741 (inactive) | -3.31 (inactive) | -1.02 (inactive) | -0.0038 (inactive) | -0.397 (inactive) | -0.869 (inactive) | -0.171 | -0.0559 | -0.0879 (inactive) | 0.283 | -1.66 | -1.56 (inactive) | 0.171 (inactive) | -0.0272 (inactive)
COC(=O)[C@@]1(Cc2ccccc2)[C@H]2c3cc(C(=O)N4CCCC4)n(CCc4ccccn4)c3C[C@H]2CN1C(=O)c1ccccc1 | 0.281 | 1.3 (inactive) | -0.454 (inactive) | -0.105 (inactive) | -0.126 (inactive) | 0.23 (inactive) | -0.413 (inactive) | -0.906 (inactive) | 0.157 | 0.293 | 1.44 (inactive) | 0.663 | -1.25 | -5.78 (inactive) | 0.249 (inactive) | 0.491 (inactive)
Cc1ccc(S[C@]2(C(=O)NC(C)C)CC(=O)N(Cc3cc(C(F)(F)F)cc(C(F)(F)F)c3)[C@@H]2c2ccc(CO)cc2)cc1 | -0.489 | -1.33 (inactive) | 0.528 (inactive) | -1.06 (inactive) | 0.31 (inactive) | -0.656 (inactive) | -0.0813 (inactive) | -0.229 (inactive) | 0.483 | -0.0125 | 0.706 (inactive) | 0.49 | -0.938 | -2.62 (inactive) | 0.0619 (inactive) | 0.116 (inactive)
CCCCNC(=O)c1ccc(C#CC(C)(C)C)c(OC(C)=O)c1 | 0.111 | -2.59 (inactive) | 0.611 (inactive) | -1.14 (inactive) | -0.517 (inactive) | 0.516 (inactive) | 1.27 (inactive) | 0.256 (inactive) | 0.116 | -0.283 | 0.0374 (inactive) | 0.222 | -1.74 | -5.71 (inactive) | 0.13 (inactive) | 0.411 (inactive)
COC(=O)[C@@]1(Cc2ccc(F)cc2)[C@H]2c3cc(C(=O)N4CCCC4)n(CCc4c[nH]c5ccccc45)c3C[C@H]2CN1C(=O)c1ccccc1 | -1.03 | 1.74 (inactive) | -2.23 (inactive) | -0.106 (inactive) | 0.343 (inactive) | 0.0323 (inactive) | -1.4 (inactive) | -0.319 (inactive) | -2.94 | -0.018 | 0.0236 (inactive) | 0.714 | -1.55 | -3.15 (inactive) | 0.916 (inactive) | 0.634 (inactive)

Reference: PubChem BioAssay
